Screens (PubChem)
tim23-1 inh: inhibits growth of tim23-1 mutant yeast | S. cerevisiae tim23-1 growth, BacTiter-Glo luminescence, 24 h | hit rate 1.3% among 330,000 | inhibition, % at 20 µM;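 active = growth inhibition of the mutant yeast at or above 50%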;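 note: temperature-sensitive mutant grown at 25 °C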
tim10-1 inh: tim10-1 yeast growth inhibition. S. cerevisiae tim10-1 ts strain growth, BacTiter-Glo, 24 h. inhibition, % at 20 µM. hit rate 2.2% among 330,000;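 active = inhibition of at least 40%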;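 note: mutant grown at 25 °C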
NALP3 yeast inh: NALP3 inhibition in yeast; inhibition, % at 10 µM; hit rate 0.39% among 330,000; Yeast reconstituted NLRP3/ASC/caspase-1, beta-gal luminescence, 24 h; AID 2825;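 active = inhibition of 50% or more; inactive = inhibition below 50%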
SKKanGAS inh: blocks kanamycin growth of S. pyogenes SKKanGAS strain; BacTiter-Glo, 6 h; inhibition, % at 7.5 µM; hit rate 1.3% among 300,000;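 active = mean replicate score, as percent of positive control median, at least 50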;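 note: strain carries kanamycin resistance gene driven by streptokinase promoter and grows in 40 µg/ml kanamycin; loss of luminescence reflects streptokinase promoter inhibition or plain growth inhibition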
TIM10 inh: inhibits growth of TIM10 yeast strain | S. cerevisiae TIM10 strain growth, BacTiter-Glo luminescence, 24 h | inhibition, % at 10 µM | hit rate 1.4% among 330,000 | AID 463195;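 active = inhibition of 40% or more at the single tested concentration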;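 note: wild-type TIM10 isogenic control strain grown at permissive 25 °C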
PfHsp90 set2: inhibits growth of yeast expressing Plasmodium falciparum Hsp90; hit rate 0.32% among 310,000; inhibition, % at 9.4 µM; S. cerevisiae expressing PfHsp90, BacTiter-Glo ATP, 48 h; yeast lacking PDR1 and PDR3 efflux regulators;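 active = every replicate shows inhibition above about 80%, whatever the replicate mean, limit read from the data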
Numbers stand for hits; 0 = inactive; ? = inconclusive; - = no result given. Most compounds without a hit are left out; they make up all but 4.6% or so of the library.

SMILES	tim23-1 inh	tim10-1 inh	NALP3 yeast inh	SKKanGAS inh	TIM10 inh	PfHsp90 set2
COc1cc(-c2nc3ccccn3c2/N=C/c2ccccc2)ccc1O	0	0	0	0	0	0
O=C(CSc1nc(N2CCOCC2)nc(N2CCOCC2)n1)Nc1cccc(C(F)(F)F)c1	0	0	0	54	0	0
C/C(=N\NC(=O)c1cc(Br)ccc1O)c1cccc(NC(=O)c2ccccc2F)c1	0	0	0	63	0	0
C=C(C)COc1ccc(-c2n[nH]c(C)c2-c2ccc(OC)cc2)c(O)c1	0	0	0	61	0	0
O=S(=O)(c1ccccc1)N1CCN(Cc2cccc(Br)c2)CC1	0	0	0	0	0	-
CCOC(=O)CC1(NC(=O)C2CCC(=O)N(CCc3ccccc3)C2)CCCCC1 (centres undefined)	0	0	0	0	0	0
CCCCn1c(N)c(N(CCC(C)C)C(=O)C2=COCCO2)c(=O)[nH]c1=O	0	0	0	0	0	0
O=C(COc1ccccc1)Nc1nnc(-c2ccc3c(c2)CCCC3)o1	0	0	0	89	0	0
Cc1c(NC(=O)COC(=O)c2ncc(Cl)c(Cl)c2Cl)c(=O)n(-c2ccccc2)n1C	0	0	0	0	0	-
CCNc1nc(NCC)nc(N(C)/N=C/c2ccco2)n1	0	0	0	0	0	0
O=C(O)c1ccc(CN2C(=O)c3ccc(Oc4ccc([N+](=O)[O-])cc4)cc3C2=O)cc1	0	0	0	0	0	0
CN(C)CCNC=C(C(=O)Nc1ccc(Cl)cc1Cl)C(=O)Nc1ccc(Cl)cc1Cl	0	0	0	56	0	-
COc1ccc(NS(=O)(=O)c2cc([N+](=O)[O-])ccc2N/N=C\c2c(C)[nH]c3ccccc23)cc1	0	0	0	0	0	0
CCCCOc1ccccc1C(=O)NNC(=S)NC(=O)c1ccccc1[N+](=O)[O-]	0	0	0	77	0	0
Cc1ccc(C(=O)NNC(=S)NC(=O)c2ccccc2)cc1	0	0	0	99	0	0
O=C(O)c1ccc(N/N=C/c2ccc(-c3ccc(Cl)cc3Cl)o2)cc1	0	0	0	84	0	0
Cc1ccc(NNC(=O)c2cc(C(C)(C)C)nn2Cc2ccccc2)cc1	0	0	0	60	0	0
CCOc1ccc(CCNC(=O)CCNC(=O)c2ccc(Br)cc2)cc1OCC	0	0	0	0	0	0
Cc1ccc(C(C)C)c(OCc2ccc(C(=O)N/N=C/c3ccc(O)cc3O)cc2)c1	-	-	-	87	-	0
CCC(=O)OC1(C)C(=O)C2=COC(c3ccc(OC)cc3)=CC2=C(Br)C1=O (centres undefined)	0	0	0	0	0	112.8
COc1ccc(N=Cc2cc(Cl)ccc2O)cc1Cl	0	0	0	0	0	0
COc1ccc(NC(=O)CSc2nc(O)cc(=O)n2-c2ccc(OC)cc2)cc1	0	0	0	53.6	0	0
Cc1cccc(C)c1OCCCCc1c(C)n[nH]c1C	0	0	0	0	0	0
CN1CCN(C(=O)c2cc([N+](=O)[O-])ccc2Cl)CC1	0	0	0	0	0	0
COc1ccc2oc(C(=O)OCC(=O)NC3(C#N)CCCC3)c(C)c2c1	0	0	0	53	0	0
SMILES	tim23-1 inh	tim10-1 inh	NALP3 yeast inh	SKKanGAS inh	TIM10 inh	PfHsp90 set2
CCCn1c(=O)n(N)c2ccccc21	0	0	0	0	0	0
Oc1ccc(-c2nc3c4c(ncn3n2)-c2ccccc2CC42CCCC2)cc1	0	0	0	95	0	0
O=C(CSc1nnc(-c2ccc3c(c2)OCO3)o1)Nc1ncc(C(F)(F)F)cc1Cl	0	0	0	98	0	0
c1ccc(-c2nc(C3CCCCC3)c3ccccc3n2)cc1	0	0	0	?	0	0
COc1ccc(Cl)cc1N1C(=O)CC(Sc2ccccc2N)C1=O (centres undefined)	0	0	0	0	0	0
S=C(NNc1ccnc2cc(Cl)ccc12)Nc1ccc(Cl)cc1Cl	0	0	0	70.9	0	0
Cc1nnsc1C(=O)N/N=C/c1ccc2ccccc2c1O	0	0	0	56	0	0
CCOc1ccc(S(=O)(=O)N/N=C(\C)c2ccc3c(c2)OCO3)cc1	0	0	0	0	0	0
COc1ccc(CN(Cc2ccccn2)S(=O)(=O)c2ccc(-n3cnnn3)c(OC)c2)cc1	0	0	0	0	0	0
